# Source: PubChem BioAssay (NCATS)
# Records with an inconclusive call do not appear. Activity calls are given as the source filed them. The call rests on the fitted dose curve; in most records, active means well fitted curve in the direction sought with a large enough effect; inconclusive means small, poorly fitted or top-dose-only effect, or another doubt; inactive means no such curve, though single readings can be large; an effect the other way counts as inactive or inconclusive.
# Tested on: not listed separately
# Experiment: qHTS for Inhibitors of Ubiquitin-specific Protease USP2a Using CHOP2 as the Reporter: Cytotox Assay (AID 652170);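 further: HCT116 human colon cancer cells at 600 per well; nearly all actives have a fitted effect of over 70% in size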
# Conditions: HCT116 viability, CellTiter-Glo luminescence, 72 h; series mostly up to 46.1 µM
# Procedure, shortened: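 Cytotoxicity read as ATP luminescence (CellTiter-Glo) after 72 hr compound treatment at 37 deg C. Cells: HCT116, 600/well in DMEM plus 10% FBS. Normalization between DMSO-treated cells and cell-free wells.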
row,SMILES,Potency
1,Cc1ccc(S(=O)(=O)Nc2ccccc2Nc2nc(-c3ccccc3)cs2)cc1,inactive
2,Cc1ccc(-c2cc(C(=O)Nc3ccc(S(=O)(=O)Nc4ccccn4)cc3)c3ccccc3n2)cc1C,inactive
3,O=C(Nc1ccc(C(=O)Nc2nccs2)cc1)c1ccc2ccccc2c1,inactive
4,Cc1ccc(-c2cc(C(=O)Nc3ccc(S(=O)(=O)N(C)Cc4nccs4)cc3)c3ccccc3n2)cc1C,inactive
5,Cc1ccc(-c2cc(C(=O)Nc3ccc(S(=O)(=O)Nc4cccnc4)cc3)c3ccccc3n2)cc1C,inactive
6,Cc1ccc(-c2cc(C(=O)Nc3ccc(S(C)(=O)=O)cc3)c3ccccc3n2)cc1C,inactive

# Target: Ubiquitin carboxyl-terminal hydrolase 2 (Homo sapiens) (UniProt O75604)
# Experiment: qHTS for Inhibitors of Ubiquitin-specific Protease USP2a Using CHOP2 as the Reporter: K484 Substrate (AID 652173);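 further: cleavage of internally quenched K48 di-ubiquitin substrate measured as rising fluorescence over time; potency means the concentration at half of the fitted maximal effect; nearly all actives have a fitted effect of over 70% in size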
# Conditions: USP2 cleavage of DiUb K48 IQF substrate, fluorescence; series mostly up to 57.5 µM
# Procedure, shortened: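 Kinetic fluorescence (Ex 525/Em 598) tracked cleavage of an internally quenched K48 di-ubiquitin substrate, added as a 100 nM solution. The enzyme was added as a 5 nM USP2 solution before compound pinning, with no-enzyme controls. Buffer: Tris pH 8, beta-mercaptoethanol, CHAPS.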
# Ubiquitin carboxyl-terminal hydrolase 2 (Homo sapiens), sequence (O75604 whole entry, looked up): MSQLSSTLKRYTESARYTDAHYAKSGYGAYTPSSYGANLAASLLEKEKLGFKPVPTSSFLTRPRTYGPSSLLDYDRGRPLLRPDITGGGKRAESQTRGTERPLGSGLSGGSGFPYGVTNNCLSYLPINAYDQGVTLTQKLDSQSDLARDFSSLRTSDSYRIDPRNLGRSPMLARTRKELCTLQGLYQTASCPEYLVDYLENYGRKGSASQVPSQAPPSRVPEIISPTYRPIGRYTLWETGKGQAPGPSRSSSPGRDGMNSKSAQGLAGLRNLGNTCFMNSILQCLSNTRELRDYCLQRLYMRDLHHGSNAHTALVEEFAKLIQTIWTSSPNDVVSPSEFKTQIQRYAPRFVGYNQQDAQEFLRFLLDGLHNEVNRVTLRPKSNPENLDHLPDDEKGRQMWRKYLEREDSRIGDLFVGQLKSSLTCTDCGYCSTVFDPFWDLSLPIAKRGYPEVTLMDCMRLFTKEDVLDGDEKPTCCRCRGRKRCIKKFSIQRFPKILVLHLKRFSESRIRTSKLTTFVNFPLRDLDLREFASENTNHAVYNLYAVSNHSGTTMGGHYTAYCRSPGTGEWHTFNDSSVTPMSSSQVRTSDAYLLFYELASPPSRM
row,SMILES,Potency
1,Cc1ccc(S(=O)(=O)Nc2ccc(C(=O)Nc3nc(-c4ccccc4)cs3)cc2Cl)cc1,2.17 µM (active)
2,Cc1ccc(S(=O)(=O)Nc2ccccc2Nc2nc(-c3ccccc3)cs2)cc1,3.85 µM (active)
3,Cc1ccc(-c2cc(C(=O)NCc3ccc(S(N)(=O)=O)cc3)c3ccccc3n2)cc1C,9.68 µM (active)
4,Cc1ccc(S(=O)(=O)Nc2ccc(Cl)c(C(=O)Nc3nc(-c4ccccc4)cs3)c2)cc1,2.43 µM (active)
5,Cc1ccc(-c2cc(C(=O)Nc3ccc(S(=O)(=O)Nc4ccccn4)cc3)c3ccccc3n2)cc1C,4.32 µM (active)
6,CCCCC1CCC(C(=O)Nc2ccc(S(=O)(=O)Nc3nccs3)cc2)CC1 (stereo unspecified),4.85 µM (active)
7,Cc1ccc(-c2cc(C(=O)Nc3cccc(S(N)(=O)=O)c3)c3ccccc3n2)cc1C,5.44 µM (active)
8,Cc1ccc(S(=O)(=O)Nc2ccccc2C(=O)Nc2cnc(-c3ccccc3)cn2)cc1,3.43 µM (active)
9,O=C(Nc1ccc(C(=O)Nc2nccs2)cc1)c1ccc2ccccc2c1,3.85 µM (active)
10,Cc1ccc(-c2cc(C(=O)Nc3ccc(S(=O)(=O)N(C)Cc4nccs4)cc3)c3ccccc3n2)cc1C,3.85 µM (active)
11,Cc1ccc(-c2cc(C(=O)Nc3ccc(S(=O)(=O)Nc4cccnc4)cc3)c3ccccc3n2)cc1C,6.85 µM (active)
12,O=C(Nc1ccc(S(=O)(=O)Nc2nccs2)cc1)c1ccc2ccccc2c1,2.73 µM (active)
13,O=S(=O)(Nc1nccs1)c1ccc(Nc2nc(-c3ccc(-c4ccccc4)cc3)cs2)cc1,1.93 µM (active)
14,CNS(=O)(=O)c1ccc(NC(=O)c2cc(-c3ccc(C)c(C)c3)nc3ccccc23)cc1,4.85 µM (active)
15,Cc1ccc(S(=O)(=O)Nc2ccccc2C(=O)Nc2ncc(-c3ccccc3)o2)cc1,2.43 µM (active)
16,Cc1ccc(-c2cc(C(=O)Nc3ccc(S(C)(=O)=O)cc3)c3ccccc3n2)cc1C,6.85 µM (active)

# Target: Tyrosine-protein kinase Yes (Homo sapiens) (UniProt P07947)
# Experiment: qHTS for small molecule inhibitors of Yes1 kinase: Primary Screen (AID 686947); further: nearly all actives have a fitted effect of over 60% in size; further: potency means the concentration at half of the fitted maximal effect
# Conditions: Yes1 kinase biochemical qHTS inhibition; series mostly up to 76.9 µM
# Procedure, shortened: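 In this qHTS format, inhibition is expressed relative to DMSO controls with enzyme (maximum) and without enzyme (minimum). The 60 min room-temperature reaction uses 0.1 mM ATP, with ADP detected by luminescence.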
# Tyrosine-protein kinase Yes (Homo sapiens), sequence (P07947 whole entry, looked up): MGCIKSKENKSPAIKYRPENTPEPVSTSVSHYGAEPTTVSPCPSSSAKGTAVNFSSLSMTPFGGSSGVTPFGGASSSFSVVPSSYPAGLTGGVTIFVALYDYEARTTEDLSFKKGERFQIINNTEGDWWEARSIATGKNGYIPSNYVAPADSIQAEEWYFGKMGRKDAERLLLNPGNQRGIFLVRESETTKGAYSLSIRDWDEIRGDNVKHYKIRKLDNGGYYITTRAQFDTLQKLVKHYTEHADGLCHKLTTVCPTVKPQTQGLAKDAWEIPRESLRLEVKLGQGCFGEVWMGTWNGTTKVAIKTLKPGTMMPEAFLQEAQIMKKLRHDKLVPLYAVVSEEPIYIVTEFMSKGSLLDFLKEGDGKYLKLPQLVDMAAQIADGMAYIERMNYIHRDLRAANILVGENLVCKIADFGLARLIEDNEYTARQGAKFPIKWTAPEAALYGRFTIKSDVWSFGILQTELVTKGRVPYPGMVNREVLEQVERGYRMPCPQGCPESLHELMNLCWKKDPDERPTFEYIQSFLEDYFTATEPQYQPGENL
row,SMILES,Potency
1,CN(C)c1ccc2[nH]c(O)c(C=Nc3ccc(S(N)(=O)=O)cc3)c2c1,4.63 µM (active)
2,O=C(Nc1n[nH]c2nc(-c3ccco3)c(Br)cc12)C1CC1,8.23 µM (active)
3,CCN(CC)Cc1ccc(Nc2nccc(-c3cnn4ncccc34)n2)cc1,7.33 µM (active)
4,NC(=O)Cc1ccccc1Oc1nccc(-c2c(-c3ccc(F)cc3)ncn2C2CCNCC2)n1,36.8 µM (active)
5,Fc1ccc(-c2ncn(C3CCNCC3)c2-c2ccnc(Oc3ccc(Oc4ccccc4)cc3)n2)cc1,inactive
6,CCn1c(-c2nonc2N)nc2cncc(C(=O)NCCNC)c21,1.3 µM (active)
7,NS(=O)(=O)c1ccc(N=Nc2c(O)[nH]c3ccc(C(=O)NCCc4cnc[nH]4)cc23)cc1,2.6 µM (active)
8,CN(C)CCCn1c(-c2nonc2N)nc2cnccc21,inactive
9,CCn1c(-c2nonc2N)nc2cncc(C(=O)N3CCNCC3)c21,1.46 µM (active)
10,CCn1c(-c2nonc2N)nc2c(C#CC(C)(C)O)ncc(OCC3CCNCC3)c21,23.2 µM (active)
11,O=C1NC(=O)C(c2ccccc2Cl)=C1Nc1cccc(O)c1,8.23 µM (active)
12,CC(=O)Nc1cccc(C#Cc2cncnc2Nc2ccc(OCc3cccc(F)c3)c(Cl)c2)c1,23.2 µM (active)
13,O=C(Nc1ccc(Oc2ccc3nc(NC(=O)c4ccco4)[nH]c3c2)cc1)Nc1cc(C(F)(F)F)ccc1F,4.12 µM (active)
14,CNC(=O)c1ncccc1Nc1nc(Nc2cc3c(cc2OC)CCCN3C(=O)CN(C)C)nc2[nH]ccc12,inactive
15,CNC(=O)c1cncc(C=Cc2c(C)cccc2C)c1,0.463 µM (active)
16,CS(=O)(=O)CCN(CC#N)Cc1ccc(-c2ccc3ncnc(Nc4ccc(OCc5cccc(F)c5)c(Cl)c4)c3c2)o1,inactive
17,Oc1[nH]c2ccccc2c1C=Nc1ccc(-n2cncn2)cc1,9.23 µM (active)
18,COc1cccc(-n2ncc3c(NN=Cc4ccc(S(C)(=O)=O)cc4)ncnc32)c1,0.0923 µM (active)
19,Clc1ccc(-c2nn3ncccc3c2-c2ccnc(Nc3ccccc3)n2)cc1,0.292 µM (active)
20,Cc1cc(O)cc(C)c1C=Cc1cncc(C(=O)N(C)C)c1,23.2 µM (active)
21,COC(=O)Nc1nc2ccc(Oc3ccc(NC(=O)Nc4cccc(Br)c4)cc3)cc2[nH]1,inactive
22,Nc1ncc(-c2cccc(S(N)(=O)=O)c2)c2scc(-c3ccc(F)c(Cl)c3)c12,0.368 µM (active)
23,Cc1ccc(O)cc1Nc1ccnc2cc(-c3ccccn3)ccc12,0.0073 µM (active)
24,COc1cc(Nc2ncc3c(C)nc(-c4cccc(Oc5ccccc5)c4)n3n2)cc(OC)c1OC,5.19 µM (active)
